The values that follow come from PubChem BioAssay (NCI).

Compounds without any hit were thinned out: in the full panel of roughly 79,000, 15% have a hit. A number with no mark means an inactive call. Active and inactive are the calls of the source. Cut-off read from the data, not from the text of the source: active = growth inhibition above about 70%; inactive = the rest.

The nature of the test: NCI Yeast Anticancer Drug Screen. Data for the rad14 strain (AID 159).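 Note: 0% = growth of vehicle-treated control cultures.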 Particulars: S. cerevisiae rad14 strain growth inhibition, stronger effect = higher value. The protocol: Growth inhibition of yeast strains with defined genetic alterations is measured as a screen for potential anti-cancer activity. Selected strains with alterations in DNA damage repair or cell cycle control were exposed to compounds and growth inhibition was measured relative to vehicle treated controls. The strain used in this assay is rad14

With `COc1ccc(C(=O)Oc2ccccc2Br)cc1`, the growth inhibition runs as follows: (at 1.2 µM) 3%; (at 3.7 µM) -1%; (at 11.0 µM) -1%; (at 33.0 µM) 10%; (at 100.0 µM) 39%.
Turning to `O=c1[nH]c(-c2ccccc2)nc2c1sc1nc3ccccc3n12`, the growth inhibition reads like this: (at 1.2 µM) -24%; (at 3.7 µM) -22%; (at 11.0 µM) -24%; (at 33.0 µM) -14%; (at 100.0 µM) -11%.
In the case of `CCCCCCCCCCCC1=NCCO1`, the growth inhibition reads like this: (at 1.2 µM) 3%; (at 3.7 µM) 9%; (at 11.0 µM) 15%; (at 33.0 µM) 50%; (at 100.0 µM) 99% (active).
The like results for `COC(C(O)CO)C(O)C(O)C(=O)NNc1ccccc1` (stereo not given) were, in that order, 6%, 9%, 19%, 21% and 84% (active).
The like results for `CCC1(OC(=O)CN2CCN(CCO)CC2)C(=O)OCc2c1cc1n(c2=O)Cc2cc3ccccc3nc2-1` (stereo not given) were, in that order, -13%, -4%, -25%, -14% and -20%.
The matching figures for `N/C(=N/N=C/c1cc(Br)cc(Br)c1O)NO`: -19%, -1%, 82% (active), 97% (active) and 98% (active).
For `OCC(CO)C(c1cccc2ccccc12)c1cccc2ccccc12`, the growth inhibition was 0% (at 1.2 µM); 20% (at 3.7 µM); 99% (active) (at 11.0 µM); 99% (active) (at 33.0 µM); 90% (active) (at 100.0 µM).
In the case of `CCc1nc2ccc(NCCN(C)C)c3c(=O)c4ccccc4n1c23`, the growth inhibition was 31% (at 1.2 µM); 33% (at 3.7 µM); 35% (at 11.0 µM); 37% (at 33.0 µM); 58% (at 100.0 µM).
